# SENP6 inh = SENP6 protease inhibition; Q9GZR1; inhibition, % at 10 µM; 330,000 tested, 1.8% active; Recombinant SENP6 catalytic domain, aminoluciferin luminescence;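 active = inhibition above about 50% at the single tested dose, limit read from the data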;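 also: plate controls were DMSO wells with enzyme for no effect and DMSO wells lacking enzyme for full effect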
# Target sequence (Q9GZR1 628-1112 limits assumed): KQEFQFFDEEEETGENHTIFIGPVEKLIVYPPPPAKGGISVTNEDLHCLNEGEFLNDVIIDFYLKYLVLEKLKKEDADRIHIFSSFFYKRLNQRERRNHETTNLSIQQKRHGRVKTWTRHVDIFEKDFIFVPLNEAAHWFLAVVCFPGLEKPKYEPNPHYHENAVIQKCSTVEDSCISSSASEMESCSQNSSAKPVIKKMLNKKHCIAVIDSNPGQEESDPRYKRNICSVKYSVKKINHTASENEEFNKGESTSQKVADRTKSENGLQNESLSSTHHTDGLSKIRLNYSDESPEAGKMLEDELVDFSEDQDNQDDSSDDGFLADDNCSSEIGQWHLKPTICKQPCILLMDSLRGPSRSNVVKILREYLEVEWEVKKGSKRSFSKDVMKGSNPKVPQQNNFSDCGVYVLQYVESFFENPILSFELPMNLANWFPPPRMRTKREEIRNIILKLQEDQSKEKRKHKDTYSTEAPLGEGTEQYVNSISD
# SENP8 block-1 = SENP8 (human) protease inhibition | Q96LD8 | recombinant SENP8, Nedd8 substrate fluorescence | inhibition, % at 20 µM | 360,000 tested, 0.64% active; in the data active = inhibition mostly above about 40%, no sharp cut-off; inactive = mostly below about 27%
# C8 TRAIL sens = caspase-8 TRAIL sensitization | NB7+C8 cells + TRAIL, ATPlite viability luminescence | inhibition (viability loss, TRAIL sensitization), % at 10 µM | 360,000 tested, 1% active;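 active = compounds causing at least 50% loss of cell viability in the single-dose screen, relative to plate controls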
# SENP8 block-2 = blocks the human protease SENP8. purified SENP8, Z-RLRGG-aminoluciferin cleavage, luminescence. inhibition, % at 10 µM. 330,000 tested, 1.2% active. AID 2540; in the data active = inhibition above about 50%
# PPC-1+TRAIL kill = compounds killing PPC-1 cancer cells with TRAIL present (potentiator screen, no TRAIL-free arm); PPC-1 cells + TRAIL, ATPLite viability luminescence; 220,000 tested, 0.41% active; cell killing (% activity), % at 4 µM or 5 µM;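 active = cell killing above 50% in the first pass at 4 µM, then a duplicate retest at 5 µM averaging 50% or more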;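 also: plate controls were cells with TRAIL plus DMSO for no effect and medium-only wells lacking cells for full effect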
# SENP7 block = inhibitors of human SENP7 protease; AID 434973; Q9BQF6; inhibition, % at 5 µM; recombinant SENP7, Z-RLRGG-aminoluciferin luminescence, 40 min; 330,000 tested, 1.5% active;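 active = inhibition above about 50% at the single test dose, limit read from the data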;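 also: plate controls were DMSO with enzyme for no effect and no enzyme buffer wells for full effect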
# SENP8 inh conf = confirmation of human SENP8 protease inhibitors; inhibition, % at 25 µM; purified SENP8, Nedd8-AMC/pro-Nedd8 cleavage fluorescence, 30 min; shares compounds with SENP8 block-1; 1,400 tested, 15% active; in the data active = inhibition mostly above about 39%, no sharp cut-off; inactive = mostly below about 34%
# The depositor's hits bear a star; i = inactive; / = not tested or not shown. Rows were chosen to be rich in hits. Some 3% of all compounds tested hit in one or more screens of this group.
SMILES,SENP6 inh,SENP8 block-1,C8 TRAIL sens,SENP8 block-2,PPC-1+TRAIL kill,SENP7 block,SENP8 inh conf
COc1ccccc1NC(=O)CCNS(=O)(=O)c1ccc2c(c1)CCN2C(C)=O,1,2,4,-6,/,5,/
COc1ccc(-c2nc(-c3cccnc3)no2)cc1OC,11,-14,-12,5,9,24,/
O=C(Cc1ccc(Cl)cc1)Nc1ccccn1,7,9,18,4,/,6,/
CC(C)N(Cc1ccccc1)C(=O)CN1C(=O)NC2(CCCCCC2)C1=O,-9,12,12,2,/,-2,/
CN(C)c1ccc(N=Cc2nc(-c3ccccc3)oc2O)cc1,7,40*,-1,-12,14,32,-6
CCOC(=O)c1c(C)nc2c(c1-c1cc(OC)ccc1OC)C(=O)CC(C)(C)C2,-16,44*,9,-12,2,4,14
COC(=O)[C@H](Cc1ccccc1)NC(=O)Cn1ccc(NC(=O)OCc2ccccc2)nc1=O,4,10,-2,7,/,3,/
NC(=NC1CCCCC1)c1ccc([N+](=O)[O-])cc1,-7,42*,-1,8,3,3,5
CCOc1ccc(S(=O)(=O)NCCCN2CCCC2=O)cc1,7,6,0,1,16,3,/
O=C(/C=C/c1ccco1)NC(=S)Nc1cc(-c2nc3ccccc3s2)ccc1Cl,/,-33,4,/,18,/,/
CCC(NC(=S)NCc1ccccc1)C(=O)O (stereo not drawn),1,48*,9,-1,-3,0,35
COc1ccc(-c2[nH][nH]c(=O)c2NC(=O)c2ccccn2)cc1,/,42*,-17,/,/,/,31
CCOc1ccc(/C=N/Nc2cc(C)nc(N3CCOCC3)n2)cc1,-20,26,7,-3,26,2,/
O=C(OCc1nc2ccccc2s1)c1cnccn1,-20,-5,-1,-1,21,6,/
COc1ccc(O)c(C(c2c(C)[nH][nH]c2=O)c2c(C)[nH][nH]c2=O)c1,15,76*,9,11,-6,4,47*
COc1ccc(/C=N/NC(=O)c2ccncc2)cc1[N+](=O)[O-],3,10,-7,-5,7,-2,/
COc1ccc2nc(NC(=O)c3ccccc3C(=O)O)sc2c1,-19,10,15,-1,/,-7,/
Cc1cc(C)c(NC(=O)c2ccc(CN3CCc4ccccc4C3)cc2)c(C)c1,11,45*,0,-3,-23,8,19
O=C(COc1ccc(Cl)cc1)Nc1cc(NC(=O)COc2ccc(Cl)cc2)cc(C(=O)O)c1,28,-3,0,3,/,-3,/
Nc1ncnc2c1ncn2C1CCCO1 (stereo not drawn),-10,9,-18,-6,/,4,/
NC(=O)N/N=C/C=C/c1ccc(F)cc1,-39,43*,13,5,9,-1,25
COc1cc2ccccc2cc1C(=O)OCC(=O)N(CC(C)C)c1c(N)n(Cc2ccccc2)c(=O)[nH]c1=O,-10,i,21,-6,/,10,/
C[N+](C)(C)C[C@H](O)CC(=O)[O-],-8,45*,-9,2,/,-3,14
COC(=O)c1c(C(=O)OC)c2cccc3cc(-c4ccccc4)c4ccc1c4n32,40,74*,11,23,1,20,27
O=C(NC1CCCCC1)C(c1ccco1)N(CCc1ccccc1)C(=O)C(F)(F)F (stereo not drawn),-11,45*,-1,2,19,0,20
CN(C)S(=O)(=O)c1cccc(NC(=S)Nc2cccc3cnccc23)c1,/,-229,29,/,37,/,/
COc1cc(C2/C(=C(\O)c3ccc4c(c3)OCCO4)C(=O)C(=O)N2c2nnc(C)s2)cc(OC)c1OC (stereo not drawn),35,8,4,4,/,0,/
N#CCc1ccc(NC(=O)c2ccc(CN3CCc4ccccc4C3)cc2)cc1,13,59*,18,4,/,4,12
O=C(NCCN1CCOCC1)c1ccc([N+](=O)[O-])cc1[N+](=O)[O-],-12,46*,2,5,-6,-9,17

# Assay outcomes from PubChem BioAssay.
